Assay results reported in paper PMC7862700, “An all-to-all approach to the identification of sequence-specific readers for epigenetic DNA modifications on cytosine”.

Experiments:
Test in all cases: DAPPL (digital affinity profiling via proximity ligation, sequencing); 10 mM Tris-HCl pH 7.5, 50 mM NaCl, 1 mM DTT, 4% glycerol, room temperature, 30 min; GST-TFs on glutathione beads, 16-mer random dsDNA library, 0.1% formaldehyde crosslink after washing; high values mean tight binding
FLI1 = target: T1, FLI1 (Homo sapiens, UniProt Q01543 1-452); conditions: protein: recombinant; tags: N-terminal GST; dsDNA, one strand shown
T1 sequence: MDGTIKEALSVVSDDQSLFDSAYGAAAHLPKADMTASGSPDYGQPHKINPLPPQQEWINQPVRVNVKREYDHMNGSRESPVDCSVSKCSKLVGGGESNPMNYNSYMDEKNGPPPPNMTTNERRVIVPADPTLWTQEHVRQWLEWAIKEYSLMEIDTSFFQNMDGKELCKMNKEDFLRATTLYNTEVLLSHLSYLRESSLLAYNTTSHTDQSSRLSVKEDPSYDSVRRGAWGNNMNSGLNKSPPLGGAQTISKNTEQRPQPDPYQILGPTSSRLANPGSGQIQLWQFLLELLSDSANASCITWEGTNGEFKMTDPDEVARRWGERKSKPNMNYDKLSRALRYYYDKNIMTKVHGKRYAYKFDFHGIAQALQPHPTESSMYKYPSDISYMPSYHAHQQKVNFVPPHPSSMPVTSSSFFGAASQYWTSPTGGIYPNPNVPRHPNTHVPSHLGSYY
Outline: (§1)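 Pools were built from human transcription factors expressed in yeast as GST fusions, captured on glutathione beads and DNA-barcoded, along with a tag-only sample. Incubation with 200 nmole of a 16-mer random double-stranded DNA library lasted 30 min at room temperature in Tris/NaCl/DTT/glycerol buffer, and was followed by washing, 0.1% formaldehyde crosslinking, proximity ligation, PCR amplification and Illumina NextSeq500 sequencing. Binding signal is the quotient of each hexamer's read frequency for a factor and its frequency for the tag-only sample.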

ELK1 = target: T2, ELK1 (Homo sapiens, UniProt P19419 1-428); conditions: protein: recombinant; tags: N-terminal GST; dsDNA, one strand shown
T2 sequence: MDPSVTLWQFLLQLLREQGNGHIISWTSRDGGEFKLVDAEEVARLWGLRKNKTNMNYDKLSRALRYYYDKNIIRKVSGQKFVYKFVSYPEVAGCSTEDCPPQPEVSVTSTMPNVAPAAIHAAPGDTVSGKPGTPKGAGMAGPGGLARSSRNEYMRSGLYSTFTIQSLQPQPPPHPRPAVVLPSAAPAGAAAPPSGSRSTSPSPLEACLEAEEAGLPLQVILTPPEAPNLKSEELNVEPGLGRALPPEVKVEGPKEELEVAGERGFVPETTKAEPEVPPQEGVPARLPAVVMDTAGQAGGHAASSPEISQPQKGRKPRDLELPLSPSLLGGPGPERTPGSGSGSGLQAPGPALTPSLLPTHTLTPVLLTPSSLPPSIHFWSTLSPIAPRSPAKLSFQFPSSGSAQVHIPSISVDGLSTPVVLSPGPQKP
Outline: as §1

GABPA = target: T3, GABPA (Homo sapiens, UniProt Q06546 1-454); conditions: protein: recombinant; tags: N-terminal GST; dsDNA, one strand shown
T3 sequence: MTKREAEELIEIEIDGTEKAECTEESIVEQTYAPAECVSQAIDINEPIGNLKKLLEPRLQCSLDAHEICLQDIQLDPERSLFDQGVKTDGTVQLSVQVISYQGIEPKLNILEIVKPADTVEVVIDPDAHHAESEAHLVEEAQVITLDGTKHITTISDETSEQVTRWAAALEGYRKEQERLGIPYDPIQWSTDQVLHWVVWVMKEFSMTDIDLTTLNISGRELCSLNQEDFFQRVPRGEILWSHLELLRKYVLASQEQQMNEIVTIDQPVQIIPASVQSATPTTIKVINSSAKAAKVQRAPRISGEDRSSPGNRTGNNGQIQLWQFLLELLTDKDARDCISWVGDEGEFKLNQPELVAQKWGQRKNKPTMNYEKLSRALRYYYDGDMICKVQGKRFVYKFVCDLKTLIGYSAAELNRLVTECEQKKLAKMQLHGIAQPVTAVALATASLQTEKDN
Outline: as §1

ERG = target: T4, ERG (Homo sapiens, UniProt P11308 1-479); conditions: protein: recombinant; tags: N-terminal GST; dsDNA, one strand shown
T4 sequence: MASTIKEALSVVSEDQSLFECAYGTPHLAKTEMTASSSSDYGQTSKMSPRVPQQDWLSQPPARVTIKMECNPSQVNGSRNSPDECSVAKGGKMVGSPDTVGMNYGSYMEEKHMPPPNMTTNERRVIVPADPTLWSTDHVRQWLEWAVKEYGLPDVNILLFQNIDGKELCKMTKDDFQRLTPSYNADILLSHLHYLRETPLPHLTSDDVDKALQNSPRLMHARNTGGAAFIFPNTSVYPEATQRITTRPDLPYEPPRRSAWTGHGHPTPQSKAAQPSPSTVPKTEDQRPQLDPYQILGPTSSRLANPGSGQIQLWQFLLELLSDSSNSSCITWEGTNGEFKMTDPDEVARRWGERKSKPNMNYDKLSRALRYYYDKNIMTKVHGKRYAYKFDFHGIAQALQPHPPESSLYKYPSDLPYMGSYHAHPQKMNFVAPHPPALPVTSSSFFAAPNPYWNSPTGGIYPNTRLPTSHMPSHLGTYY
Outline: as §1

ELF1 = ELF1 (Homo sapiens, UniProt P32519 1-619); conditions: protein: recombinant; tags: N-terminal GST; dsDNA, one strand shown
Outline: as §1

EHF = target: T5, EHF (Homo sapiens, UniProt Q9NZC4 1-300); conditions: protein: recombinant; tags: N-terminal GST; dsDNA, one strand shown
T5 sequence: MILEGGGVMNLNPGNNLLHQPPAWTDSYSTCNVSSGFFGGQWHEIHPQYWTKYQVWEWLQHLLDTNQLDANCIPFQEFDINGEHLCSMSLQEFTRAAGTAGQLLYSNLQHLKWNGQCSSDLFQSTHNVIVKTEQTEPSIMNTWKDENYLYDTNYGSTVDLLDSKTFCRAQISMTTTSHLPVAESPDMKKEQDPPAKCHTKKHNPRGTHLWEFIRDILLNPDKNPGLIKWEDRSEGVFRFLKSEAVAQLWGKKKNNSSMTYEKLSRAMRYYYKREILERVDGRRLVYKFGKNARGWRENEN
Outline: as §1

SPI1 = SPI1 (Homo sapiens, UniProt P17947 1-270); conditions: protein: recombinant; tags: N-terminal GST; dsDNA, one strand shown
Outline: as §1

SPIB = SPIB (Homo sapiens, UniProt Q01892 1-262); conditions: protein: recombinant; tags: N-terminal GST; dsDNA, one strand shown
Outline: as §1

ELK3 = target: T6, ELK3 (Homo sapiens, UniProt P41970 1-407); conditions: protein: recombinant; tags: N-terminal GST; dsDNA, one strand shown
T6 sequence: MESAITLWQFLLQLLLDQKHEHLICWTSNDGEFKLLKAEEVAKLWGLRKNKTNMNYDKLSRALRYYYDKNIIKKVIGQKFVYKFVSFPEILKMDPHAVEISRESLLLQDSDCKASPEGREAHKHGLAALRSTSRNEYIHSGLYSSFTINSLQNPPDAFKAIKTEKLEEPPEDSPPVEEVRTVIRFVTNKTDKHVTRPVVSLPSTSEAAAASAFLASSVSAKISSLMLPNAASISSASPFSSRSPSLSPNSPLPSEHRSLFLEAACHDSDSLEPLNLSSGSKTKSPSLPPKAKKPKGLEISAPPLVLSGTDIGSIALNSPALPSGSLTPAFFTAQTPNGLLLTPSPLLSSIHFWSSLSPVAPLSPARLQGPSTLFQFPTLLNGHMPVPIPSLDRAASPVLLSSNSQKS
Outline: as §1

FEV = target: T7, FEV (Homo sapiens, UniProt Q99581 1-238); conditions: protein: recombinant; tags: N-terminal GST; dsDNA, one strand shown
T7 sequence: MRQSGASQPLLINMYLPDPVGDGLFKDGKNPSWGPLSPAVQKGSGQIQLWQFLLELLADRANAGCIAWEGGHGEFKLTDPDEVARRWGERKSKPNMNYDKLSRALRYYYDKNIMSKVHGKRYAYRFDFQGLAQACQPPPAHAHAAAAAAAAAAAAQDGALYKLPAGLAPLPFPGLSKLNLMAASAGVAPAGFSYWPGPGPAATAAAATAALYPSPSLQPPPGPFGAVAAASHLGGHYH
Outline: as §1

ETV5 = ETV5 (Homo sapiens, UniProt P41161 1-510); conditions: protein: recombinant; tags: N-terminal GST; dsDNA, one strand shown
Outline: as §1

HSF1 = HSF1 (Homo sapiens, UniProt Q00613 1-529); conditions: protein: recombinant; tags: N-terminal GST; chain copies: 3; dsDNA, one strand shown
Outline: as §1

SPIC = target: T8, SPIC (Homo sapiens, UniProt Q8N5J4 1-248); conditions: protein: recombinant; tags: N-terminal GST; dsDNA, one strand shown
T8 sequence: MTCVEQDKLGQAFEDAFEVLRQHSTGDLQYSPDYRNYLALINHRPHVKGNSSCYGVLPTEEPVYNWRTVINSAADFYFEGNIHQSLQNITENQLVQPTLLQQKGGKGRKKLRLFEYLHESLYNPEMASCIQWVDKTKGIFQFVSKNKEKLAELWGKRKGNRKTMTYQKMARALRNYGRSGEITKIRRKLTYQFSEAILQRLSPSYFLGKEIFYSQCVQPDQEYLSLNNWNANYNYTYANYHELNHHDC
Outline: as §1

ELF4 = ELF4 (Homo sapiens, UniProt Q99607 1-663); conditions: protein: recombinant; tags: N-terminal GST; dsDNA, one strand shown
Outline: as §1

ELK4 = target: T9, ELK4 (Homo sapiens, UniProt P28324-2 1-405); conditions: protein: recombinant; tags: N-terminal GST; dsDNA, one strand shown
T9 sequence: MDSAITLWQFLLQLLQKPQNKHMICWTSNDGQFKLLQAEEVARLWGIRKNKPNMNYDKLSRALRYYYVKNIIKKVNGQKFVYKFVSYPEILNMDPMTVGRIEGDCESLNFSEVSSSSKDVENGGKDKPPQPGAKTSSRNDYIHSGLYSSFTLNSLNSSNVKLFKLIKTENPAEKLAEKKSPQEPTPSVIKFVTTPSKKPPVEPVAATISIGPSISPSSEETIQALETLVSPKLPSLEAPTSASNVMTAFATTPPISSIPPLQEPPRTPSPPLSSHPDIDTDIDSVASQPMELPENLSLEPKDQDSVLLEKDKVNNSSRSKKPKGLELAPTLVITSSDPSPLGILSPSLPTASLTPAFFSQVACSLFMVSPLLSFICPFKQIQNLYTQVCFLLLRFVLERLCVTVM
Outline: as §1

ETV2 = target: T10, ETV2 (Homo sapiens, UniProt O00321 1-342); conditions: protein: recombinant; tags: N-terminal GST; dsDNA, one strand shown
T10 sequence: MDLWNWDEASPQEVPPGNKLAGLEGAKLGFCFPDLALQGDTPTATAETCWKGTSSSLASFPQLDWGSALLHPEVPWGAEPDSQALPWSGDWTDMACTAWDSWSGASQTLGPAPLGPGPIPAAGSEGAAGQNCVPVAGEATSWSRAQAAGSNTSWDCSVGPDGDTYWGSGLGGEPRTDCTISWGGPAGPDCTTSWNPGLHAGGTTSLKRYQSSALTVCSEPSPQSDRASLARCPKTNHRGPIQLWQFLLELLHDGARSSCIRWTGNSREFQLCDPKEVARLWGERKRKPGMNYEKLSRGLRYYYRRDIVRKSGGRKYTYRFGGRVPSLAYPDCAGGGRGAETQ
Outline: as §1

ELF3 = target: T11, ELF3 (Homo sapiens, UniProt P78545 1-371); conditions: protein: recombinant; tags: N-terminal GST; dsDNA, one strand shown
T11 sequence: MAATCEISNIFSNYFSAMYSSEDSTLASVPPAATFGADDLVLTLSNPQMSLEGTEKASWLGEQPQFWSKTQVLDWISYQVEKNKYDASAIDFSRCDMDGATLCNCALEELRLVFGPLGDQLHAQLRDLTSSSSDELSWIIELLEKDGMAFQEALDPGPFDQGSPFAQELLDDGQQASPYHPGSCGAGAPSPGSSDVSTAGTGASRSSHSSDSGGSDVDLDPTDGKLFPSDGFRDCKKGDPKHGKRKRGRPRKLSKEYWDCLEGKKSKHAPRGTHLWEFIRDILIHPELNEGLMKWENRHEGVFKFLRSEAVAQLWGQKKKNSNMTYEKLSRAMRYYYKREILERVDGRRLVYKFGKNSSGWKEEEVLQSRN
Outline: as §1

CRX = CRX (Homo sapiens, UniProt O43186 1-299); conditions: protein: recombinant; tags: N-terminal GST; dsDNA, one strand shown
Outline: as §1

ETV1 = ETV1 (Homo sapiens, UniProt P50549 1-477); conditions: protein: recombinant; tags: N-terminal GST; dsDNA, one strand shown
Outline: as §1

HSF1, sequence (Q00613 whole entry): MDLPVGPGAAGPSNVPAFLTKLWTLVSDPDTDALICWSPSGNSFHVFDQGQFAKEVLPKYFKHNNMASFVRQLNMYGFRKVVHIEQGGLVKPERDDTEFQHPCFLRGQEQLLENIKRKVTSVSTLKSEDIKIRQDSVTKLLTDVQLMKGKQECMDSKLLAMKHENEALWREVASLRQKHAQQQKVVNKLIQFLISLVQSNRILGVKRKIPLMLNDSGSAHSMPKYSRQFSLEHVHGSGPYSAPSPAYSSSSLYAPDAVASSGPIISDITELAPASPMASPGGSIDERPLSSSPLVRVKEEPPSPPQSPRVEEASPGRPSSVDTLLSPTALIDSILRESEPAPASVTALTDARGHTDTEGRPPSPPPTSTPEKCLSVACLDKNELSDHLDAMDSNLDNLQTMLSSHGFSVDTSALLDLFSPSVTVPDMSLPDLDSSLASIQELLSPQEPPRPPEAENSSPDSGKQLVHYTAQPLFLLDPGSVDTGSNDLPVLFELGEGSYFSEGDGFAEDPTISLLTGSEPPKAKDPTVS
ETV5, sequence (P41161 whole entry): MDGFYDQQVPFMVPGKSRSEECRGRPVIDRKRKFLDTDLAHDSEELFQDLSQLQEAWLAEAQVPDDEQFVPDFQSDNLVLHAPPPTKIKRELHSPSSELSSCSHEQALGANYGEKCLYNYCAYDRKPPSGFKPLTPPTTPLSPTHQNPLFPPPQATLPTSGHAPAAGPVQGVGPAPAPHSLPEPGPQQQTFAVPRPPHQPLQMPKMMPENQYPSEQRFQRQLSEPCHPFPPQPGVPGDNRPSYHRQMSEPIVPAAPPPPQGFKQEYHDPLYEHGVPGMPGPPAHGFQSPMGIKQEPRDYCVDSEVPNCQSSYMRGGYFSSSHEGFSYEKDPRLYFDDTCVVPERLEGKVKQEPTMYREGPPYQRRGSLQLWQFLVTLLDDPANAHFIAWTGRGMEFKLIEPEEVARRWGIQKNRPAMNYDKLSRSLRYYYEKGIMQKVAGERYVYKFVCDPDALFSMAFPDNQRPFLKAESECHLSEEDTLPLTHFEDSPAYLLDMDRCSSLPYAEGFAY
SPIB, sequence (Q01892 whole entry): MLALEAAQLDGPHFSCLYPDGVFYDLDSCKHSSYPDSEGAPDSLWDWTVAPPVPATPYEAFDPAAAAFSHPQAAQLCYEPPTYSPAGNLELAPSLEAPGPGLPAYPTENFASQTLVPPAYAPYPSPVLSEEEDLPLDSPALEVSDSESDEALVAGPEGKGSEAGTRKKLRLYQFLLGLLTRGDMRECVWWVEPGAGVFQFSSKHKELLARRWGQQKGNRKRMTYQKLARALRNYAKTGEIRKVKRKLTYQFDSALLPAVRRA
CRX, sequence (O43186 whole entry): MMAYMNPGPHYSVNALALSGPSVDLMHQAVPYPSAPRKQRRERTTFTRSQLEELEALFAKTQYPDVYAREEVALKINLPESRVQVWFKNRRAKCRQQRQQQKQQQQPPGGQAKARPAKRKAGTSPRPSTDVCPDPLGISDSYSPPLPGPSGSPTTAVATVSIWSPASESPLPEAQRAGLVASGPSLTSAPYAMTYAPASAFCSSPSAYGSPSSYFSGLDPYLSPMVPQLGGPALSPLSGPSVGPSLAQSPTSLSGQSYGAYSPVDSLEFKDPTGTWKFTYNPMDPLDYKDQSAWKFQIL
ELF1, sequence (P32519 whole entry): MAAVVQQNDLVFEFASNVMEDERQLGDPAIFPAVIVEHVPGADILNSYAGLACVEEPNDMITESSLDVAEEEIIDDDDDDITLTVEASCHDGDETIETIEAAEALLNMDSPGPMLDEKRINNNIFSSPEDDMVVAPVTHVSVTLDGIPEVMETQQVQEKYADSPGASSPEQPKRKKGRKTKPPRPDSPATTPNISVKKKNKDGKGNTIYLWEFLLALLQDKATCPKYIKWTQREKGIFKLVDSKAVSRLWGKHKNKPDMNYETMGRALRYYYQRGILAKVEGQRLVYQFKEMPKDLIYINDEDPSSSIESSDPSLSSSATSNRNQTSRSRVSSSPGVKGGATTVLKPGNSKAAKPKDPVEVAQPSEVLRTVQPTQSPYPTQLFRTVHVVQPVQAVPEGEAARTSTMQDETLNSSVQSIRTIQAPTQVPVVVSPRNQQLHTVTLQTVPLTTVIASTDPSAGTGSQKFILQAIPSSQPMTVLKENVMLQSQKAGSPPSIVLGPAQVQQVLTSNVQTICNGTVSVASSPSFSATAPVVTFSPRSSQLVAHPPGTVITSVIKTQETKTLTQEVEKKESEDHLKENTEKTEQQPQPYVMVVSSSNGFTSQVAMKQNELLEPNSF
ELF4, sequence (Q99607 whole entry): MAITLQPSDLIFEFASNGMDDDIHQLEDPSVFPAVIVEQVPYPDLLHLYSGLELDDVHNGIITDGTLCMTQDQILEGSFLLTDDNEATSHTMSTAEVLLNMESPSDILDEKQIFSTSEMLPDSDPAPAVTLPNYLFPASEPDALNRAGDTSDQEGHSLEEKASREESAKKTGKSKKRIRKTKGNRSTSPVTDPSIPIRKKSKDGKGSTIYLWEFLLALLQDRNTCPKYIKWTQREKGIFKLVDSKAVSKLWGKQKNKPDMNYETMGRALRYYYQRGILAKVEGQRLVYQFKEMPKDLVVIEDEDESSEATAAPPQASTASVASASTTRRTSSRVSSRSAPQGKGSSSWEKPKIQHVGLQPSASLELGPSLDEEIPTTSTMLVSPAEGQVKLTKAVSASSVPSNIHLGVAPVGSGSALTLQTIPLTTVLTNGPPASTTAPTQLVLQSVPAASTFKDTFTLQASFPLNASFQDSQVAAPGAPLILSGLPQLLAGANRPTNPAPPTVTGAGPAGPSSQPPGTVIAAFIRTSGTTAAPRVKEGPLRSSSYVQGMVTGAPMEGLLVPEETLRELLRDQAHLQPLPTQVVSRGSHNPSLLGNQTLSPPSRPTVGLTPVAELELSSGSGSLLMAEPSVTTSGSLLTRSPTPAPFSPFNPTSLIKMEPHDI
ETV1, sequence (P50549 whole entry): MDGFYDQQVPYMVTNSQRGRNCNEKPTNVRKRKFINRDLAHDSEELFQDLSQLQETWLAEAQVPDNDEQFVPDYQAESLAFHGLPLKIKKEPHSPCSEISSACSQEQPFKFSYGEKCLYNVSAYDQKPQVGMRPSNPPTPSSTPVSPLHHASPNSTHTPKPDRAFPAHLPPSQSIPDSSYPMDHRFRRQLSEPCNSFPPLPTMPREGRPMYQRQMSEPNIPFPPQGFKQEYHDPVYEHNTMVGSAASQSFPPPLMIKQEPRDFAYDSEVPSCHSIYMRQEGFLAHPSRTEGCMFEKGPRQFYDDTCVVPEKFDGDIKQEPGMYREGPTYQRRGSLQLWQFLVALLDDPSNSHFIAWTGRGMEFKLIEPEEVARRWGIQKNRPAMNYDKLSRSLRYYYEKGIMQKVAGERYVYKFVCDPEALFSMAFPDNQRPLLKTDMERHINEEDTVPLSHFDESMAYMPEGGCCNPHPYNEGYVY

With TCCCTG the binding signal (FLI1) was 1.28 fold enrichment (6-mer frequency, TF over GST control), the binding signal (ELK1) was 1.25 fold enrichment (6-mer frequency, TF over GST control) and the binding signal (GABPA) was 1.36 fold enrichment (6-mer frequency, TF over GST control). The binding signal (ERG) was 1.28 fold enrichment (6-mer frequency, TF over GST control), the binding signal (ELF1) was 1.32 fold enrichment (6-mer frequency, TF over GST control) and the binding signal (EHF) was 1.33 fold enrichment (6-mer frequency, TF over GST control). For the same sequence, the binding signal (SPI1) was 1.29 fold enrichment (6-mer frequency, TF over GST control), the binding signal (SPIB) was 1.35 fold enrichment (6-mer frequency, TF over GST control) and the binding signal (ELK3) was 1.14 fold enrichment (6-mer frequency, TF over GST control). For the same sequence, the binding signal (FEV) was 1.28 fold enrichment (6-mer frequency, TF over GST control), the binding signal (ETV5) was 1.35 fold enrichment (6-mer frequency, TF over GST control) and the binding signal (HSF1) was 1.24 fold enrichment (6-mer frequency, TF over GST control). For the same sequence, the binding signal (SPIC) was 1.38 fold enrichment (6-mer frequency, TF over GST control), the binding signal (ELF4) was 1.31 fold enrichment (6-mer frequency, TF over GST control) and the binding signal (ELK4) was 1.19 fold enrichment (6-mer frequency, TF over GST control). For the same sequence, the binding signal (ETV2) was 1.38 fold enrichment (6-mer frequency, TF over GST control), the binding signal (ELF3) was 1.2 fold enrichment (6-mer frequency, TF over GST control) and the binding signal (CRX) was 1.3 fold enrichment (6-mer frequency, TF over GST control). For the same sequence, the binding signal (ETV1) was 1.35 fold enrichment (6-mer frequency, TF over GST control).
